Assay results as given in PubChem BioAssay (Tox21).
Results filed as inconclusive are left out. A number with no mark means an inactive call. Calls come from the whole dose curve; as a rule, active = well fitted cell-killing curve with a large enough effect in the repeat runs; inconclusive = weak or mixed curves, or effect the other way; inactive = flat fitted curve, though single readings scatter.

Assay: qHTS RealTime-Glo MT Cell Viability Assay in HEK293 cells - 0 hour (AID 1224880); note: top concentration of the series differs between compounds; nearly all actives have a fitted effect of over 45% in size
Conditions: RealTime-Glo luminescence; series mostly up to 76.8 µM; activity change, negative = cytotoxicity: at the top concentration
Excerpt: U.S. Tox21 Program National Center for Advancing Translational Sciences [NCATS] NIH Chemical Genomics Center [NCGC] U.S. Environmental Protection Agency [EPA] National Institutes of Environmental Health Sciences [NIEHS] National Toxicology Program [NTP] U.S. Food and Drug Administration [FDA] Tox21 Assay Overview: Measure of cell viability is critical in the cell-base assay. Analysis of cell viability is necessary for the characterization of cell responses to cytotoxic drugs and environmental stress. A RealTime-Glo MT Cell Viability Assay to monitor cell viability in real time of continues cell culture during 40 hours of compound treatment was used to screen Tox21 10K library compounds in Hek293 cells. The RealTime-Glo MT Cell Viability Assay is a nonlytic, homogeneous, bioluminescent method to measure cell viability in real time using a simple, plate-based method. The assay involves adding NanoLuc luciferase and a cell-permeant prosubstrate to cells in culture. Viable cells reduce the proprietary prosubstrate to generate a substrate for NanoLuc luciferase. This substrate diffuses from cells into the surrounding culture medium, where it is rapidly used by the NanoLuc Enzyme to produce a luminescent signal. The signal correlates with the number of viable cells, making the assay well suited for cytotoxicity studies.
Tox21 Assay Protocol Summary: The mixture of Hek293 cell suspension and reagents were dispensed at 600cells/6 ul/well in 1536-well tissue culture treated black solid bottom plates using a Multidrop dispenser. After the assay plates were incubated at a 37 C/5% CO2 incubator for 5 hours, 23 nL of compounds dissolved in DMSO, positive and negative controls was transferred to the assay plate by a pintool work station. The plates were incubated at 37 C for 40 hours. The luminescence intensity were measured at 0h, 8h, 16h, 24h, 32h and 40h time points using ViewLux plate reader during compound treatment.
% is set by controls: 0 for no effect and ±100 for the full control effect.

| Structure (SMILES) | activity change, negative = cytotoxicity |
| --- | --- |
| OC[C@H]1O[C@@H]2O[C@H]3[C@H](O)[C@@H](O)[C@@H](O[C@H]4[C@H](O)[C@@H](O)[C@@H](O[C@H]5[C@H](O)[C@@H](O)[C@@H](O[C@H]6[C@H](O)[C@@H](O)[C@@H](O[C@H]7[C@H](O)[C@@H](O)[C@@H](O[C@H]8[C@H](O)[C@@H](O)[C@@H](O[C@H]9[C@H](O)[C@@H](O)[C@@H](O[C@H]1[C@H](O)[C@H]2O)O[C@@H]9CO)O[C@@H]8CO)O[C@@H]7CO)O[C@@H]6CO)O[C@@H]5CO)O[C@@H]4CO)O[C@@H]3CO | 1.01% [at 35.3 µM] |
| CC(C)COC(=O)c1ccccc1O | 8.41% |
| C=C(C)C1CC=C(C)C(O)C1 (stereo not given) | 20.6% |
| OC1OC[C@@H](O)[C@H](O)[C@H]1O (stereo not given in full) | 5.34% |
| C=C(C)C(=O)NCCC[N+](C)(C)C | 5.56% |
| NS(=O)(=O)c1cc2c(cc1Cl)NC(CSCc1ccccc1)=NS2(=O)=O | -6.42% [at 35.3 µM] |
| Cn1ccc2cc3c(cc21)CCN3C(=O)Nc1cccnc1 | -0.254% [at 15.8 µM] |
| OCc1ccccn1 | 0.32% [at 35.3 µM] |
| CCCCOCC(C)OCC(C)O (stereo not given) | 2.22% |
| CCO[Si](CCCN=C=O)(OCC)OCC | 4.61% |
| CCCCCCCCCCCCCCCCCCOCC(O)CO (stereo not given) | -2.57% [at 35.3 µM] |
| O=C(O)c1ccccc1S | 10.9% [at 35.3 µM] |
| CCN1CCCC1CNC(=O)c1cc(S(N)(=O)=O)ccc1OC (stereo not given) | 16.4% |
| C=C[Si](OC)(OC)OC | 15.8% |
| O=C(O)C(O)[C@H](O)[C@@H](O)[C@H](O)[C@H](O)CO (stereo not given in full) | -13.1% |
| CC12CCC(CC1=O)C2(C)C (stereo not given) | 2.58% |
| C=C(C)[C@H]1CC=C(C)CC1 | 0.961% |
| COC(=O)[C@H]1[C@H]2C[C@@H]3c4[nH]c5cc(OC)ccc5c4CCN3C[C@H]2C[C@@H](OC(=O)COc2ccc(OC)cc2)[C@@H]1OC | 2.76% [at 35.3 µM] |
| O=C1OC(=O)c2cc([N+](=O)[O-])ccc21 | -8.32% |
| COCCOC(=O)CC#N | -3.53% |

| Structure (SMILES) | activity change, negative = cytotoxicity |
| --- | --- |
| O=S(=O)(O)c1ccccc1O | 5.09% |
| CCCOCC(C)OCC(C)O (stereo not given) | 2.32% |
| Cc1cc(C)cc(OCC2CNC(=O)O2)c1 (stereo not given) | 1.94% [at 35.3 µM] |
| N#CC1(O)CCCCC1 | 5.06% |
| CCCCc1ccc2cccc(S(=O)(=O)O)c2c1 | -0.863% |
| CCCc1ccccc1O | 5.51% |
| C#CC(C)(O)CC(C)C (stereo not given) | 5.2% |
| CC(C)(O)Cc1ccccc1 | 1.36% |
| COc1ccc(COC=O)cc1 | 9.09% |
| C1COCCO1 | -0.274% |
| CC(C)(C)C(=O)/C=C/c1ccc(Cl)cc1 | -0.998% |
| COc1cccc(Br)c1 | -7.67% |
| CCCCCCCCCCCCI | 1.04% |
| CC(C)(C)OC(=O)N1C[C@@H](F)C[C@H]1C(=O)O | 2.06% |
| c1ccc(CCCc2ccccn2)cc1 | -1.76% |
| CC(C)[N+](C)(C)CC(O)COc1cccc2ccccc12 (stereo not given) | -1.53% [at 35.3 µM] |
| CCCc1ccc(N)cc1 | 2.69% |
| C[C@H](O)C(=O)Nc1c(I)c(C(=O)NC(CO)CO)c(I)c(C(=O)NC(CO)CO)c1I | -0.78% [at 35.3 µM] |
| CCN(CC)C(=O)c1ccc(O)c(OC)c1 | 6.16% [at 35.3 µM] |
| CC(C)(O)C(=O)c1ccc(OCCO)cc1 | 6.06% |
